Only some compounds are listed: those with a hit (about 10% of all), similar ones and a draw of the others.
G9a block: blocks human histone lysine methyltransferase G9a; Q96KQ7; G9a H3K9 monomethylation, AlphaScreen, 2 h; Potency, µM (top dose mostly 102 µM), usual class: inhibitors; actives 8.8% (n = 350,000); note: nearly all actives have a fitted effect of over 75% in size
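AlphaScreen read-out: biotin-H3K9 peptide (500 nM) methylation by 20 nM enzyme with 20 uM SAM, 2 h at room temperature after 15 min compound preincubation; anti-monomethyl H3K9 antibody plus donor/acceptor beads, 10 min dark.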
JMJD2A Tudor inh: blocks the human JMJD2A Tudor domain; AlphaScreen JMJD2A-Tudor / H3K4me3 peptide binding; Potency, µM (highest dose often 114 µM), most hits filed as inhibitors; actives 4.4% (n = 390,000); AID 504339; note: nearly all actives have a fitted effect of over 50% in size
HP1b chromo inh: inhibitors of HP1-beta chromodomain binding to methylated histone tails; P83916; AlphaScreen HP1-beta / biotin-H3K9me3 peptide binding; Potency, µM (series often up to 114 µM), usual class: inhibitors; actives 0.56% (n = 390,000); note: nearly all actives have a fitted effect of over 70% in size
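AlphaScreen: HP1-beta (50 nM) preformed 30 min with biotin-H3(1-18)K9me3 peptide (50 nM) in PBS pH 7.4, 0.01% Tween-20. Compound added for 30 min at RT, then streptavidin donor/nickel chelate acceptor beads (10 ug/mL) for 30 min.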
BAZ2B block: blocks human BAZ2B | Potency, µM (doses to about 114 µM), usual class: inhibitors | Q9UIF8 | AlphaScreen BAZ2B-H3K14Ac peptide displacement | actives 4.4% (n = 360,000); note: nearly all actives have a fitted effect of over 60% in size
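Multi-concentration screen (max 110 uM) measuring displacement of acetylated histone H3 peptide from BAZ2B by AlphaScreen, using 50 nM protein, 50 nM peptide and 10 ug/mL streptavidin donor plus Ni-chelate acceptor beads.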
GLS inhibitor: inhibitors of human glutaminase (GLS). O94925. GLS enzymatic activity, qHTS titration. Potency, µM (doses to about 45.5 µM), hits mostly inhibitors. actives 0.21% (n = 410,000). AID 624170
Target sequence (O94925 whole entry, looked up): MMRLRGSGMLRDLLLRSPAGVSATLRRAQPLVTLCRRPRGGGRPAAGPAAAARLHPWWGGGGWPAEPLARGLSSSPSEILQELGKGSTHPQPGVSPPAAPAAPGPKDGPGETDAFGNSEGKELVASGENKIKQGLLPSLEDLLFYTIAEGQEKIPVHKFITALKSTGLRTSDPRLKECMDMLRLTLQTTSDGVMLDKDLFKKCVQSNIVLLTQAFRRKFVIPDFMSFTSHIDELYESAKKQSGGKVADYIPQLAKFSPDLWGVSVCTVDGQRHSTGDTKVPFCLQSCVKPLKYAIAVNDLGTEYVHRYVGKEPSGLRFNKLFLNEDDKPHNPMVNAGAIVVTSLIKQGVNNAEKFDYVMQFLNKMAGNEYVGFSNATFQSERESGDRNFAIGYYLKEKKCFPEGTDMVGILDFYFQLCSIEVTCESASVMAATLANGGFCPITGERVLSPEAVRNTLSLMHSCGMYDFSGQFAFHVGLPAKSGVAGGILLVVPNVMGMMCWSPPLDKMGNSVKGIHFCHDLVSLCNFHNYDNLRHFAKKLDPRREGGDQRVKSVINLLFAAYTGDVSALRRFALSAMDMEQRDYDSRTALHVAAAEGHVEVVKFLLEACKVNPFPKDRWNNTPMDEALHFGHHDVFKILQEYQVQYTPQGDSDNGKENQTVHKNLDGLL
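Human kidney-isoform GLS in 45 mM KH2PO4 pH 8.2, 0.02% Tween-20, with compound, started with 1mM L-Glutamine (added stock). Glutamate oxidase/HRP/Amplex red coupled fluorescence read at start and after 30 min at RT.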
Numbers stand for hits; i = inactive; ? = inconclusive; nt = not tested or not shown; [ ] = remark or other dose. Calls come from the whole dose curve; as a rule, active = well fitted curve in the direction sought with a large enough effect; inconclusive = small, poorly fitted or top-dose-only effect, or another doubt; inactive = no such curve, though single readings can be large; an effect the other way counts as inactive or inconclusive.

SMILES	G9a block	JMJD2A Tudor inh	HP1b chromo inh	BAZ2B block	GLS inhibitor
CC1CCCCN1C(=O)CNCC1CCCO1 (configuration not stated)	i	0.89µM	?	i	i
CC(C)(C)S(=O)(=O)c1cnc(-c2cnccn2)nc1N	i	i	i	i	i
O=C(COc1cccc(Cl)c1)N1CCC(c2nc3ccccc3o2)CC1	i	i	i	i	i
C/C(=N\NC(=O)C(=O)Nc1c(C)n(C)n(-c2ccccc2)c1=O)c1ccncc1	nt	i	i	i	i
Cc1ccc2c(c1)CCCN2C(=O)C1CCCO1 (configuration not stated)	i	i	i	i	i
CCN1CCN(C(=S)c2ccc([N+](=O)[O-])cc2)CC1	10µM	?	i	i	i
CCOC(=O)c1ccc(S(=O)(=O)NCC(c2ccc(N(C)C)cc2)c2c[nH]c3ccccc23)cc1 (configuration not stated)	?	11µM	32µM	10µM	i
CC(N=Cc1cccc(O)c1O)c1ccccc1 (configuration not stated)	1.3µM	45µM	?	50µM	i
CCn1ncc(S(=O)(=O)Nc2cccnc2)c1C	i	i	i	i	i
COc1ccc(-c2nn3c(-c4ccccn4)nnc3s2)cc1OC	i	?	i	44.7µM	i
COc1ccc(C)cc1NC(=O)C(OC(=O)CNC(=O)c1cccc(F)c1)c1ccccc1 (configuration not stated)	?	i	i	i	i
COc1ccc(-c2nn(-c3ccccc3)cc2/C=N/Nc2ccc(Cl)c(C(=O)O)c2)cc1OC	40µM	i	i	i	i
c1ccc(CCC2CCCCN2Cc2cn[nH]c2-c2cc3ccccc3o2)nc1 (configuration not stated)	i	i	i	i	i
C#CCOCCOCCOCCNc1nc(N2CCN(C(=O)C([C@@H](C)CC)n3cc(C(N)CC(C)C)nn3)CC2)nc(N2CCN(C(=O)[C@H](CCC(=O)O)n3cc(C(N)[C@H](C)CC)nn3)CC2)n1 (some centres not stated)	i	70.8µM	i	?	i
CCOc1ccc(NC(=O)c2ccc(NS(=O)(=O)c3cccc4cccnc34)cc2)cc1	nt	i	i	nt	i
CC(Oc1ccccc1)C(=O)Nc1ccc(S(=O)(=O)N2CCN(C)CC2)cc1 (configuration not stated)	?	i	i	i	i
COc1ccc(-n2c(CCC(=O)O)ccc2-c2ccc(F)cc2)c(OC)c1	40µM	?	i	i	i
CCOc1ccc(C2C(C(=O)c3ccco3)=C(O)C(=O)N2CCCn2ccnc2)cc1 (configuration not stated)	?	44.7µM	i	i	i
CCOc1cc(/C=N/NC(=O)CN2CCCCC2)ccc1OCc1cccc(Cl)c1	i	i	i	i	i
COc1ccc(NC(=O)Nc2ccc3c(c2)CCC3)cc1	?	i	i	i	i
COc1cc(CCC(=O)NCc2ccc(S(N)(=O)=O)cc2)cc(OC)c1OC	i	i	i	i	i
CC(NC(=O)CC1Nc2ccccc2NC1=O)c1ccccc1 (configuration not stated)	i[12.7 µM]	i	i	i	i
CCNc1ccccc(C(=O)/C=C/c2ccc3c(c2)OCO3)c1=O	5µM	56µM	?	45µM	i
COc1cc(C(=O)Nc2ccc(Nc3ccccc3)cc2)cc(OC)c1OC	50µM	?	i	?	i
CCOC(=O)C1CCN(Cc2ccc(N(C)C)cc2)CC1	?	3.5µM	?	45µM	i
SMILES	G9a block	JMJD2A Tudor inh	HP1b chromo inh	BAZ2B block	GLS inhibitor
COc1ccc(OC)c(CCNC(=O)CCc2cn(C)c3ccccc23)c1	71µM	?	i	?	i
CN1CCc2c1nc1ccccc1c2N=C1CCCN1Cc1ccccc1	i	45µM	i	i	i
Cc1ccc(Nc2nc(N)nc(CN3CCN(Cc4ccc5c(c4)OCO5)CC3)n2)cc1	i[12.7 µM]	?	i	56.2µM	i
Brc1cccc(-c2nc3c4ccccc4ccn3c2Cc2ccsc2)c1	nt	nt	nt	nt	i
Cc1ccc(-c2nc3ccccc3c(=O)n2O)cc1	32µM	35µM	i	?	i
CCOc1ccc(OCC)c(NS(=O)(=O)c2cc(Br)cc3c2N(C(C)=O)C(C)C3)c1 (configuration not stated)	i	i	i	i	i
COc1ccc2cc(C(=O)/C=C/c3cc(OC)c(O)c(OC)c3)ccc2c1	50µM	?	?	?	i
CC(=O)c1ccc(NC(=O)Cn2c(=O)c3cccn3c3ccccc32)cc1	i	i	i	i	i
Cc1ccnc(NC(=O)/C=C/c2ccccc2[N+](=O)[O-])c1	?	nt	nt	56.2µM	nt
S=c1[nH]nc(-c2cccnc2)n1/N=C/c1ccccc1	4µM	3.5µM	i	?	i
O=C(Nc1ccc(O)c2c(=O)cc(-c3ccccc3Cl)oc12)c1cccs1	i	i	i	i	i
CSc1ccccc1NC(=O)CN(C)C(=O)CNc1ccc(C(F)(F)F)cc1[N+](=O)[O-]	i	i	i	i	i
COC(=O)c1cc(C(=O)OC)cc(-n2c(C)cc(C=O)c2C)c1	i[0.0925 µM]	i	i	i	i
Cc1ccc(N/C(=C\C(=O)c2ccccc2)C(=O)O)cc1	?	?	i	56µM	i
CCOC(=O)N1CCC(N2Cc3cccc(C(=O)NCC4CCN(CC(C)C)C4)c3C2=O)CC1 (configuration not stated)	50µM	i	i	i	i
O=C1c2ccccc2NC(c2ccccc2O)N1O (configuration not stated)	i	i	i	i	i
O=C(C/C=N/OCc1ccc(Cl)cc1Cl)c1ccccc1	i	i	i	i	i
CC1CC(C)(C)CC2(C1)NC(=O)N(CC(=O)N1CCN(Cc3ccc(C#N)cc3)CC1)C2=O (configuration not stated)	50.1µM	i	i	i	i
Cc1ccc2cccc(SCC(=O)N3CCOCC3)c2n1	i[12.7 µM]	i	i	i	i
O=C(CSc1ccc2nnc(-c3cccc(F)c3)n2n1)NCc1ccco1	i	i	i	i	i
CC1CC(C)CN(CC(=O)c2c[nH]c3ccccc23)C1 (configuration not stated)	?	i	i	i	i
CCOC(=O)N1CCN(S(=O)(=O)c2ccc(C(=O)N(CCN(C)C)c3nc4c(C)cccc4s3)cc2)CC1	44.7µM	?	i	?	i
CCCCNc1nc2ccccc2n1CC(=O)N1CCc2ccccc2C1	i	i	i	i	i
COc1ccc(OCC2c3cc(OC)c(OC)cc3CCN2C(=O)C(C)C)cc1 (configuration not stated)	?	56µM	i	i	i
COC(=O)/C=C1\N/C(=N\c2nc(C)cc(C)n2)N(c2ccc(Cl)cc2)C1=O	nt	20µM	i	i	i
CCNC(=O)CC1SC(=Nc2ccccc2C)N(C)C1=O (configuration not stated)	i	i	i	i	i
O=C(NCCN1CCOCC1)c1ccc2c(c1)N(Cc1ccccc1F)C(=O)CS2	i[0.501 µM]	i	i	i	i
CCc1ccccc1NC(=O)Cn1nc(C)n2cccc2c1=O	i	i	i	i	i

Screens (PubChem BioAssay)
